Each sequence was assayed against GRIA1 (assay: pooled miR-30 sensor sort-seq; sequence = guide strand). Conditions: shRNA.
Further: reference of the scale not given here.

| Sequence | sensor-assay potency score (higher = more potent) |
| --- | --- |
| TTCTCTAGCTTTATAATCTGGC | -0.406 |
| TATCGTACCACCATTTGCTTTT | -0.245 |
| TTTGTTTAAGTCAATGTCCATG | -1.06 |
| TCCATCACTGACAATCTCCAGA | -1.21 |
| TTGACTGCTGTCACCTGCCAGT | -0.603 |
| AAATCTATAACTTCTTCCCGGA | 0.0312 |
| TATAACTTCTTCCCGGACCAAA | -1.38 |
| TAAACCTTCAAATCGCACCTGC | 0.232 |
| TTGTCTTGTCCTTACTTCCGGA | -0.41 |
| TTTCTCATTAAACTGCACGTTT | -0.314 |
| TTATCGTACCACCATTTGCTTT | -1.73 |
| TTTCTGTCTGCTTCGCTAGGTC | -0.0532 |

These sequences were tested against GRIK2 in the same assay as above. Conditions: shRNA.

| Sequence | sensor-assay potency score (higher = more potent) |
| --- | --- |
| TTAATTAGACTCATAAAGCGGG | 0.186 |
| TTCTTCATTACTTTTGACCAGC | -0.437 |
| TAGAGCAGCATCAGTCGTCATA | -0.889 |
| TTGTCCATTGGCATCATCCTGG | -0.234 |
| TACACTGCAAGGAACTGACTGT | 0.034 |
| TTTATGTCGATTACACTGCAAG | -0.937 |
| TCGAACATAGGTAATAGCCAGT | -0.567 |
| TTGACCAGCACTGACTGCCTTC | -0.29 |
| TTTGTTTAGCTAAATCATCAGC | -0.527 |
| TTTGTTGTCTGACACCTGGTGC | 0.0104 |
| TTGAGTCGAAGATTATACCTTG | 0.358 |
| TACTGCTCCATATTCTATCTTG | -0.199 |
